The whole screen tested about 69,000 compounds, of which about 8,600 (12%) showed an effect of 50% or more. This is one part of a sample in which strong results are shown more often than they occur.
tested on: Plasmodium berghei; assay: Screen against P. berghei liver stage (PbLuc), transformed with Luciferase, at 10uM; format: functional, HepG2; conditions: tested at 10 uM

Compound	INHIBITION
COCC(=O)NCC1(COc2cccnc2)C[C@@H](O)[C@@H](O)C1 (stereo partly drawn)	57.4%
N#Cc1cccc(S(=O)(=O)NC(=O)C2CC(c3ccccc3)=NO2)c1 (stereo not drawn)	33.4%
Cc1ncc(CN2CCCN(Cc3noc(C4CC4)n3)CC2)s1	-36.1%
CCOC(=O)c1cnn(C2CCN(C(=O)CC(C)(C)C)CC2)c1N	-17.4%
Cc1cnc(C(=O)N2CCCN(Cc3cnn(C(C)C)c3)CC2)cn1	9.06%
CC(=O)N1[C@H](CN(C)C)C[C@@H]2CN(C(=O)Cc3cccs3)CC[C@@H]21	-61.5%
Cc1nn(C)c(C)c1C1CCCN1C(=O)c1cnc2onc(C)c2c1 (stereo not drawn)	-2.53%
COc1ccc(-c2cnc(N)nc2C2CCCNC2)cc1 (stereo not drawn)	23.9%
Cc1[nH]ncc1CCCNC(=O)Nc1ccc2c(c1)OC1(CCCC1)O2	70.3%
CN(C)S(=O)(=O)NC1CC(=O)N(c2ccccc2Cl)C1 (stereo not drawn)	25.8%
COc1ccccc1C1CC(=O)Nc2c1c(=O)[nH]n2C1CCCC1 (stereo not drawn)	11.7%
CCC1CN(CC(=O)NCc2ccco2)CCO1 (stereo not drawn)	36.6%
CCOCC(=O)N1CC[C@@H]2O[C@@H](C)C[C@H]2C1	43.9%
O=C(Nc1cccnc1N1CCSCC1)c1ccc2c(c1)CCO2	39.6%
O=C(CCOc1ccccc1F)N1CCCC1Cn1cccn1 (stereo not drawn)	29.2%
CCN1CCN(CC(O)c2ccc(OC(F)(F)F)cc2)CC1 (stereo not drawn)	56.1%
CC(c1cccc(-c2nccn2CCc2ccccn2)c1)N(C)C (stereo not drawn)	36.5%
CC(c1nnc(-c2ccccc2)o1)N1CCC(Nc2ccccc2)CC1 (stereo not drawn)	31.5%
COc1c(C)cnc(CN2CCC(N(C)C(C)C(N)=O)CC2)c1C (stereo not drawn)	90%
CCc1nnc2n1CCN(c1nc(C)cc(N(C)C)n1)C2	71.5%
COCCNc1cc(-c2ccccc2C(=O)O)c2cc[nH]c2n1	30.3%
NC(=O)CN1CCC2(CC1)C[C@@H](O)[C@H](c1ccccc1)NC2=O	53.2%
Cc1cccc(NC2CCN(C(=O)Nc3cc(F)ccc3F)CC2)n1	-7.35%
Cc1cccnc1NC(=O)NC(CCO)C(C)(C)C (stereo not drawn)	28.3%
Cc1cc(C(=O)N2CCCC(c3cc(C(F)(F)F)[nH]n3)C2)[nH]n1 (stereo not drawn)	29.7%
COCCCN1CC2(CCCCN2C(=O)c2ccsc2)CC1=O (stereo not drawn)	20.7%
COc1cccc(CNCc2ccc(F)cc2Cl)c1O	-38%
CC(C)c1nccn1C1CCCN(C(=O)c2cc(C3CC3)on2)C1 (stereo not drawn)	48.4%
